Results filed as inconclusive are left out. Values without a mark were called inactive. The source made the active and inactive calls. The call rests on the fitted dose curve; in most records, active means well fitted curve in the direction sought with a large enough effect; inconclusive means small, poorly fitted or top-dose-only effect, or another doubt; inactive means no such curve, though single readings can be large; an effect the other way counts as inactive or inconclusive. Non-standard residues stand in square brackets, D forms with d. Residues, ends and D or L forms follow the SMILES beside them.
Legend:
[1] = BET inhibitor-based combinations targeting novel dependencies in MECOM-rearranged (r) AML: SET-2 cell line (AID 2202231); conditions: SET-2 AML cells viability, CellTiter-Glo luminescence, 48 h; viability: stronger effect = lower value, concentration not given here; further: nearly all actives have a fitted effect of over 35% in size;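 on viability: plate controls were DMSO treated cells for no effect and wells without cells for full effect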
Summary of the method: (§1)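 Each compound was tested at eleven concentrations on cells seeded at 500/well. After two days' incubation, ATP-based luminescence reported viability; responses relative to DMSO and blank wells yielded AUC and cell-line-centred Z-AUC.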

[2] = BET inhibitor-based combinations targeting novel dependencies in MECOM-rearranged (r) AML: UCSD-AML1 cell line (AID 2202235); conditions: UCSD-AML1 AML cells viability, CellTiter-Glo, 48 h; series mostly up to 46 µM; further: nearly all actives have a fitted effect of over 40% in size
Summary of the method: (§2)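 First, 500 cells per well were seeded; next, drugs were pinned as 11-point doses; then plates sat 48 hr in the incubator; finally CellTiter-Glo was added and luminescence read, with AUC and Z-AUC computed.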

[3] = BET inhibitor-based combinations targeting novel dependencies in MECOM-rearranged (r) AML: AML-191 cell line (AID 2202236; further: nearly all actives have a fitted effect of over 35% in size); conditions: AML-191 viability, CellTiter-Glo luminescence, 48 h; series mostly up to 46 µM
Summary of the method: as §1

[4] = BET inhibitor-based combinations targeting novel dependencies in MECOM-rearranged (r) AML: AML-194 cell line (AID 2202237; further: nearly all actives have a fitted effect of over 40% in size); conditions: AML-194 (MECOM-r AML) viability, CellTiter-Glo, 48 h; series mostly up to 46 µM
Summary of the method: as §1

[5] = BET inhibitor-based combinations targeting novel dependencies in MECOM-rearranged (r) AML: HNT-34 cell line (AID 2202234); conditions: HNT-34 AML viability, CellTiter-Glo luminescence, 48 h; series mostly up to 46 µM; further: nearly all actives have a fitted effect of over 35% in size
Summary of the method: as §2

[6] = BET inhibitor-based combinations targeting novel dependencies in MECOM-rearranged (r) AML: OCI-AML3 cell line (AID 2202232); conditions: CellTiter-Glo luminescence, 48 h; Potency: OCI-AML3 viability; series mostly up to 46 µM; further: nearly all actives have a fitted effect of over 35% in size
Summary of the method: as §1

[7] = BET inhibitor-based combinations targeting novel dependencies in MECOM-rearranged (r) AML: MV-4-11 cell line (AID 2202233); conditions: MV-4-11 AML viability, CellTiter-Glo luminescence, 48 h; series mostly up to 46 µM; further: nearly all actives have a fitted effect of over 45% in size
Summary of the method: as §2
Potency means the concentration at half of the fitted maximal effect.

| SMILES | viability [1] [%] | Potency [2] | Potency [3] | Potency [4] | Potency [5] | Potency [6] | Potency [1] | Potency [7] |
| --- | --- | --- | --- | --- | --- | --- | --- | --- |
| Nc1nc(OC(c2ccc(-c3cccc(F)c3)cc2)C(F)(F)F)cc(-c2ccc(C[C@H](N)C(=O)O)cc2)n1 (stereo partly drawn) | 120 | inactive | inactive | inactive |  |  |  |  |
| CC/C(=C(/c1ccc(/C=C/C(=O)O)cc1)c1ccc2[nH]ncc2c1)c1ccc(F)cc1Cl | 98.4 |  | inactive | inactive |  |  |  |  |
| O=C(O)CCCCN(CCc1ccccc1OCc1ccc(CCc2ccccc2)cc1)Cc1ccc(C(=O)O)cc1 | 108 |  | inactive | inactive | 2.09 µM (active) |  |  |  |
| Nc1ncnc(Nc2ccc(OCc3ccccc3)c(Cl)c2)c1/C=N/OCCN1CCOCC1 |  |  |  |  |  | inactive |  |  |
| O=C1NC(=O)[C@@H](c2cn3c4c(cccc24)CCC3)[C@@H]1c1c[nH]c2ccccc12 |  |  | 934 nM (active) | 934 nM (active) | 0.934 µM (active) |  | 1.32 µM (active) |  |
| C=CC(=O)N1CCC(C2CCNc3c(C(N)=O)c(-c4ccc(Oc5ccccc5)cc4)nn32)CC1 (stereo not drawn) |  |  |  |  |  | 13.2 µM (active) |  | 10.5 µM (active) |
| Nc1ncn([C@H]2C[C@H](O)[C@@H](CO)O2)c(=O)n1 |  |  |  |  |  | 0.417 µM (active) |  | 0.332 µM (active) |
| O=c1ncccn1[C@@H]1O[C@H](CO)[C@@H](O)[C@H]1O | 109 |  |  | inactive | inactive |  |  |  |
| C=CC(=O)Nc1ccc(F)c(-c2ncnc3[nH]cc(C(=O)OCC)c23)c1 | 83.4 |  | inactive |  |  |  |  |  |
| CONC(=O)Nc1ccc(-c2sc3c(c2CN(C)Cc2ccccc2)c(=O)n(-c2ccccc2)c(=O)n3Cc2c(F)cccc2F)cc1 | 104 | inactive | inactive |  |  |  |  |  |
| NC(=O)c1cc(F)cc2c1C(=O)N(C1CCN(C3CCC(F)(F)CC3)CC1)C2 | 106 | inactive | inactive | inactive |  |  |  |  |
| COc1ccc2[nH]c3c(c2c1)CCN[C@]31CS[C@@H]2c3c(OC(C)=O)c(C)c4c(c3[C@H](COC1=O)N1[C@@H]2[C@H]2c3c(cc(C)c(OC)c3O)C[C@@H]([C@@H]1O)N2C)OCO4 |  | 0.0038 µM (active) | 4.8 nM (active) | 3.8 nM (active) | 0.0034 µM (active) | 0.0034 µM (active) |  | 0.0019 µM (active) |
| Cc1c(Cl)cccc1S(=O)(=O)Nc1nc(CCN2CCOCC2=O)cs1 |  | inactive |  |  | inactive | 0.0742 µM (active) |  | inactive |
| CC(C)(O)CC[C@@H](O)[C@](C)(O)[C@H]1CC[C@@]2(O)C3=CC(=O)[C@@H]4C[C@@H](O)[C@@H](O)C[C@]4(C)[C@H]3CC[C@]12C |  | inactive | inactive | inactive | inactive | inactive |  | inactive |
| CN(C)CCCOc1ccc(-c2ccc3ncc4c(c3c2)n(C2CCOCC2)c(=O)n4C)cn1 |  |  |  |  | 2.57 µM (active) | 7.23 µM (active) |  | 4.07 µM (active) |
| COc1cc(-c2cn(C)c(=O)c3cnccc23)c(OC)cc1CN(C)C |  | inactive | inactive | inactive | inactive | 1.18 µM (active) |  | 4.17 µM (active) |
| COc1cc(C(C)C)c2c(c1)S(=O)(=O)N(COc1cc(=O)n3cccc(OCCN4CCCCC4)c3n1)C2=O |  | 26.3 µM (active) | 29500 nM (active) | 23500 nM (active) | 20.9 µM (active) | 23.5 µM (active) |  | 23.5 µM (active) |
| CC(C)C[C@@H]1NC(=O)[C@@H](C(C)C)NC(=O)[C@@H]2CCCN2C(=O)[C@@H](CC(=O)O)NC(=O)[C@@H](Cc2c[nH]c3ccccc23)NC1=O (cyclo(L[dW][dD]P[dV])) |  | inactive | inactive | inactive | inactive | inactive |  | inactive |
| N#Cc1ccc(Cn2cncc2CN2CCN(c3cccc(Cl)c3)C(=O)C2)cc1 |  | 3.72 µM (active) |  |  | 1.66 µM (active) | 2.95 µM (active) |  | 7.42 µM (active) |
| CCNC(=O)Nc1ccc(-c2nc3c(c(N4CCOC[C@@H]4C)n2)CCN(C2COC2)C3)cc1 |  |  |  |  | 1.05 µM (active) | 1.48 µM (active) |  | 1.32 µM (active) |
| Cc1cc2cc(Oc3ccnc(Nc4cccc(CS(=O)(=O)NCCN(C)C)c4)n3)ccc2[nH]1 |  | 16.6 µM (active) | 18600 nM (active) | 16600 nM (active) | 13.2 µM (active) | 20.9 µM (active) |  | 3.32 µM (active) |
| CC(=O)O[C@@]12CO[C@@H]1C[C@H](O)[C@@]1(C)C(=O)[C@H](O)C3=C(C)[C@@H](OC(=O)[C@H](O)[C@@H](NC(=O)OC(C)(C)C)c4ccccc4)C[C@@](O)([C@@H](OC(=O)c4ccccc4)[C@H]21)C3(C)C |  | 0.0047 µM (active) | 13.2 nM (active) | 14.8 nM (active) | 0.0037 µM (active) | 0.0033 µM (active) |  | 0.0042 µM (active) |

From PubChem BioAssay (NCATS)
